Experimental data published in PubChem BioAssay AID1159580 (chemical genetic matrix, 2015).
Hit rate of the full screen: of about 5,500 compounds, about 2,000 (36%) were called active. Another 18% or so got no clear call; they are omitted. Cut-off read from the data, not from the text of the source: active = normalized growth mostly below about 0.91 (no sharp cut-off); inconclusive = no clear call, values can overlap the other calls; inactive = mostly above about 0.92. Some of the results follow.

Experiment: chemical genetic growth profiling, strain panel (AID 1159580);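 note: tested at 20 µM; growth read once vehicle control cultures reached saturation at 30 °C; 1 = growth at the plate median or of vehicle wells; lower values mean less growth of the strain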
Details: S. cerevisiae deletion strains, growth OD

Measured: normalized growth

C/C(=C\c1ccc2c(c1)OCO2)[N+](=O)[O-]
active: locus YAR019C, strain CDC15, stronger effect = lower value 0.0944 | locus YBL105C, strain PKC1, stronger effect = lower value 0.089 | locus YBR135W, strain CKS1, stronger effect = lower value 0.0821 | locus YBR136W, strain MEC1, stronger effect = lower value 0.0972 | locus YBR160W, strain CDC28, stronger effect = lower value 0.096 | locus YDL017W, strain CDC7, stronger effect = lower value 0.103 | locus YDL028C, strain MPS1, stronger effect = lower value 0.108 | locus YDL101C, strain DUN1, stronger effect = lower value 0.101 | locus YDL108W, strain KIN28, stronger effect = lower value 0.107 | locus YDL132W, strain cdc53, stronger effect = lower value 0.121 | locus YDL214C, strain PRR2, stronger effect = lower value 0.0871 | locus YDR052C, strain DBF4, stronger effect = lower value 0.302 | locus YDR054C, strain cdc34, stronger effect = lower value 0.1 | locus YDR226W, strain ADK1, stronger effect = lower value 0.112 | locus YDR477W, strain SNF1, stronger effect = lower value 0.0948 | locus YER123W, strain YCK3, stronger effect = lower value 0.0987 | locus YER133W, strain GLC7, stronger effect = lower value 0.0948 | locus YFL009W, strain cdc4, stronger effect = lower value 0.0975 | locus YFL029C, strain CAK1, stronger effect = lower value 0.0944 | locus YFR003C, strain YPI1, stronger effect = lower value 0.123 | locus YFR019W, strain FAB1, stronger effect = lower value 0.0927 | locus YFR028C, strain CDC14, stronger effect = lower value 0.108 | locus YGR040W, strain KSS1, stronger effect = lower value 0.0949 | locus YGR052W, strain FMP48, stronger effect = lower value 0.11 | locus YGR092W, strain DBF2, stronger effect = lower value 0.0972 | locus YHR030C, strain SLT2, stronger effect = lower value 0.107 | locus YHR079C, strain IRE1, stronger effect = lower value 0.113 | locus YHR082C, strain KSP1, stronger effect = lower value 0.12 | locus YHR205W, strain SCH9, stronger effect = lower value 0.00121 | locus YIL147C, strain SLN1, stronger effect = lower value 0.108 | locus YJL095W, strain BCK1, stronger effect = lower value 0.107 | locus YJL128C, strain PBS2, stronger effect = lower value 0.124 | locus YJL157C, strain FAR1, stronger effect = lower value 0.084 | locus YJR016C, strain ILV3, stronger effect = lower value 0.0841 | locus YJR066W, strain TOR1 (second series), stronger effect = lower value 0.0942 | locus YJR066W, strain TOR1, stronger effect = lower value 0.105 | locus YKL048C, strain ELM1, stronger effect = lower value 0.106 | locus YKL067W, strain YNK1, stronger effect = lower value 0.0865 | locus YKL101W, strain HSL1, stronger effect = lower value 0.0966 | locus YKL193C, strain SDS22, stronger effect = lower value 0.0838 | locus YKL203C, strain TOR2, stronger effect = lower value 0.107 | locus YLR113W, strain HOG1, stronger effect = lower value 0.126 | locus YLR133W, strain CKI1, stronger effect = lower value 0.0901 | locus YLR403W, strain SFP1, stronger effect = lower value -0.000823 | locus YML070W, strain DAK1, stronger effect = lower value 0.0897 | locus YMR001C, strain CDC5, stronger effect = lower value 0.0887 | locus YMR205C, strain PFK2 (second series), stronger effect = lower value 0.0868 | locus YMR277W, strain FCP1, stronger effect = lower value 0.0888 | locus YNL006W, strain LST8, stronger effect = lower value 0.0816 | locus YNL020C, strain ARK1, stronger effect = lower value 0.0897 | locus YNL161W, strain CBK1, stronger effect = lower value 0.0823 | locus YNL183C, strain NPR1, stronger effect = lower value 0.114 | locus YNL207W, strain RIO2, stronger effect = lower value 0.091 | locus YNL222W, strain SSU72, stronger effect = lower value 0.0831 | locus YNL307C, strain MCK1 (second series), stronger effect = lower value 0.0968 | locus YOL078W, strain AVO1, stronger effect = lower value 0.0833 | locus YOL136C, strain PFK27, stronger effect = lower value 0.0926 | locus YOR061W, strain CKA2, stronger effect = lower value 0.0859 | locus YOR119C, strain RIO1, stronger effect = lower value 0.11 | locus YOR231W, strain MKK1, stronger effect = lower value 0.108 | locus YOR329C, strain SCD5, stronger effect = lower value 0.0841 | locus YPL031C, strain PHO85, stronger effect = lower value 0.0922 | locus YPL153C, strain RAD53, stronger effect = lower value 0.101 | locus YPL204W, strain HRR25, stronger effect = lower value 0.0962 | locus YPL209C, strain IPL1, stronger effect = lower value 0.0837 | locus YPL256C, strain CLN2, stronger effect = lower value 0.128 | locus YPR025C, strain CCL1, stronger effect = lower value 0.0836 | locus YPR106W, strain ISR1, stronger effect = lower value 0.0862 | locus YPR111W, strain DBF20, stronger effect = lower value 0.142 | strain NNK1, stronger effect = lower value 0.0961 | strain TSCII, stronger effect = lower value 0.0923
